An excerpt weighted towards active compounds, which were near 9.3% of everything screened.
NPC1 prom act – activates the NPC1 promoter; AID 485313; Huh7 NPC1 promoter luciferase reporter, 24 h; 320,000 compounds, 2.4% hits; Potency, µM (titrated, usually from 9.22 µM), for inactives: at the top dose activation, hits mostly activators; note: % of control where 0% means no effect; nearly all actives have a fitted effect of over 60% in size
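Compounds in DMSO were transferred onto Huh7 NPC1-luciferase reporter cells pre-incubated 2 h; after 24 h at 37 °C, Amplite reagent was dispensed and luminescence recorded 10 min later.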
SMN2 splice enh – enhancers of SMN2 splice variant expression. 210,000 compounds, 2.8% hits. AID 1458. Potency, µM (doses to about 46.1 µM), for inactives: top-dose activity change, positive = activation, most hits filed as activators. HEK293 SMN2-luciferase splicing reporter, luminescence, 30-36 h; note: % of control where 0% means no effect; nearly all actives have a fitted effect of over 55% in size
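qHTS luciferase splicing reporter: luminescence rises when SMN2 exon 7 is included in transfected HEK293 cells. Compound exposure lasted 30-36 h at 37C, with 4.5 mM final sodium butyrate as control, followed by a ONE-Glo read.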
Rab9 promoter act – activates the Rab9 promoter | Potency, µM (doses to about 9.22 µM), for inactives: at the highest dose activation, negative = inhibition, usual class: activators | Huh7 Rab9 promoter-luciferase reporter, luminescence, 24 h | 320,000 compounds, 2.8% hits; note: % of control where 0% means no effect; nearly all actives have a fitted effect of over 60% in size
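Cells were plated at 1500 per well in reduced-serum medium with 10% FBS and left 2 h. Compound in DMSO was then added for 24 h at 37 °C. Reporter signal was read by luminescence after 10 min with luciferase detection reagent.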
FLuc counter – counter-screen for miR-21 project: firefly luciferase inhibitors or activators; Potency, µM (highest dose often 57.5 µM), without a hit: at the top dose activity change, negative = inhibition, most hits filed as inhibitors; 360,000 compounds, 6.9% hits; purified FLuc, Km substrates, luminescence inhibition;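 note: plate controls were vehicle for no effect and reference inhibitor for full effect; nearly all actives have a fitted effect of over 55% in size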
Target sequence (P08659 whole entry, looked up): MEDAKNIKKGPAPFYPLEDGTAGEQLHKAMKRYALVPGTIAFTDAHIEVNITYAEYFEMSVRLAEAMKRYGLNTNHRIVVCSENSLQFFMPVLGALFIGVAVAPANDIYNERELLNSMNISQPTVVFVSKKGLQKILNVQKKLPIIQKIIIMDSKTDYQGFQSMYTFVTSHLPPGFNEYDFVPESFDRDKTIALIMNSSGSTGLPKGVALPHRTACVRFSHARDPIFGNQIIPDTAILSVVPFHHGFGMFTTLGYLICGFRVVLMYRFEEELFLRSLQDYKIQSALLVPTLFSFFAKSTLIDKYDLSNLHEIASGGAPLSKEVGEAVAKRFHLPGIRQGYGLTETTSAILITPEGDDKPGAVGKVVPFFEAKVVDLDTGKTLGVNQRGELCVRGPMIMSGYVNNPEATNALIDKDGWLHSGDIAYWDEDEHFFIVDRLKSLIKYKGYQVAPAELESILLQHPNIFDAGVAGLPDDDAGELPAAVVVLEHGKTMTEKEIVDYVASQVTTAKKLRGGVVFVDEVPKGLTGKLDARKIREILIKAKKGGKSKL
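Purified P. pyralis luciferase (10nM final) with 10uM D-luciferin and 10uM ATP (Km levels) in 50mM Tris acetate pH 7.5, 10mM Mg acetate, 0.01% Tween-20, 0.05% BSA; qHTS 6-point titration, ~60 µM downward; luminescence read.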
ELG1 genotox – genotoxicity induction in ELG1-luciferase HEK293T cells; HEK293T ELG1-luciferase reporter, luminescence, 16 h; Potency, µM (top dose mostly 46 µM), for inactives: top-dose activity change, positive = activation, most hits filed as activators; 330,000 compounds, 1.3% hits; AID 504466; note: % of control where 0% means no effect; nearly all actives have a fitted effect of over 60% in size
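Reporter readout depends on ELG1 protein level, which increases with genetic stress. After 16 hr compound exposure at 37 °C, luciferase activity was quantified using ONE-Glo.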
ELG1 DNA repair – ELG1-dependent DNA repair inhibition; HEK293T ELG1-luciferase reporter, luminescence, 16 h; DNA damage induced by 5-fluorouridine; Potency, µM (highest dose often 46.1 µM), without a hit: at the top dose activity change, negative = inhibition, hits mostly inhibitors; 330,000 compounds, 2.3% hits; AID 504467; note: % is set by controls: 0 for no effect and ±100 for the full control effect; nearly all actives have a fitted effect of over 55% in size
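5-Fluorouridine DNA damage + compound/DMSO, 2,000 cells/well, 16 h, 37 °C/5% CO2. ONE-Glo, 30 min RT, luminescence. Readout = decrease in reporter signal.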
* = called active by the depositor; ? = inconclusive; nt = no result given; [ ] = another dose, or the depositor's remark. Calls come from the whole dose curve; as a rule, active = well fitted curve in the direction sought with a large enough effect; inconclusive = small, poorly fitted or top-dose-only effect, or another doubt; inactive = no such curve, though single readings can be large; an effect the other way counts as inactive or inconclusive. Potency is the fitted concentration of half-maximal effect.

SMILES	NPC1 prom act	SMN2 splice enh	Rab9 promoter act	FLuc counter	ELG1 genotox	ELG1 DNA repair
Cc1ccsc1/C=N\Nc1cn[nH]c(=O)c1Cl	6%	0%	3%	-20%	21µM*	?
CCOC(=O)c1c(NC(=O)C(C)N2CCN(C(=O)c3ccco3)CC2)sc2c1CCCC2 (centres undefined)	-10%	-22%	-6%	-3%	-7%	7.3µM*
CC(C)Oc1ccc(CCC(=O)NNC(=O)c2ccccc2C(=O)O)cc1	6%	nt	-2%	-8%	2%	?
CCn1c(NCc2ccc(N(C)C)cc2)nc2ccccc21	16%	27%	14%	13µM*	?	?
CCOC(=O)CC(=O)CSc1ncnc2c1nnn2-c1ccc(F)cc1	-1%	-8%	5%	?	0%	11%
CCc1c2ccccc2nn1-c1ccccc1C(=O)C(C)=O	-5%	nt	9%	-1%	-11%	-11%
Brc1ccccc1-c1nnc(CSc2nnc3sc4ccccc4n23)o1	14%	0%	4µM*	?	7%	16%
COc1cc(/C=N/Nc2ccccn2)ccc1OCC(C)C	?	?	?	2.7µM*	15%	?
CCNC(=S)Nc1ccc(N2CCCCC2)cc1	26%	18µM*	25%	-14%	15%	0%
CCOC(=O)C(=O)N1CCN(c2cc3c(cc2[N+](=O)[O-])n(C)c(=O)n3C)CC1	2%	5%	-1%	0%	-4%	-12%
CN(C)S(=O)(=O)c1cccc(NC(=S)N/N=C/c2cc(Br)ccc2O)c1	-20%	nt	-38%	19µM*	8%	2.9µM*
Cc1ccccc1Cn1c(O)c(N=NC(=S)Nc2ccccc2F)c2ccccc21	-7%	-45%	3%	0%	-8%	5.8µM*
CC(=O)c1ccc(NC(=O)c2noc(C(C)C)c2[N+](=O)[O-])cc1	14%	-8%	18%	-14%	13%	35%
Cc1cc2nc(CSc3ccc(Cl)cc3)cc(=O)n2[nH]1	-2%	12%	-3%	17µM*	-6%	?
COCC(=O)N1CCC(Oc2ccc(C(=O)N3C[C@H]4CC[C@H]3C4)cc2)CC1	0%	nt	-3%	6%	0%	-4%
Cc1ccc(-n2c(C)cc(C(=O)NS(=O)(=O)c3ccc(C)cc3)c2C)cc1	0%	20%	-5%	2%	1%	?
COc1ccccc1N1CCN(C(=O)c2cc3c(s2)-c2ccccc2OC3)CC1	0%	-5%	-2%	3%	-1%	21µM*
COc1ccccc1N(C)S(=O)(=O)c1ccc(C(=O)NCCc2ccc(F)cc2)cc1	-1%	nt	4%	1%	-30%	?
Cc1ccc(NC(=O)Cn2c(=O)n(CCCCCC(=O)NCc3ccc(F)cc3)c(=O)c3sccc32)cc1C	nt	-5%	nt	0%	nt	nt
CSc1ccccc1C(=O)Nc1cc(C)cc(C)c1	-1%	-19%	-2%	?	0%	17%
Cc1sc2ncnc(NCC(c3ccccc3)N(C)C)c2c1C (centres undefined)	2%	nt	-11%	-1%	-2%	-3%
CC(C)CCNC(=O)COC(=O)/C=C/c1ccc2ccccc2n1	1%	-24%	3%[1.84 µM]	-10%	-2%	0%
COc1ccc(-c2nc3sc(CCNC(=O)c4cc(OC)c(OC)c(OC)c4)c(C)n3n2)cc1	nt	nt	nt	11µM*	nt	nt
CC(=O)c1ccc(NC(=O)CSc2ccc3nc(-c4ccccc4)cn3n2)cc1	nt	nt	nt	12µM*	nt	nt
O=C1c2ccccc2-c2n[nH]c3cccc1c23	?	10%	6%[46.1 µM]	nt	nt	nt
SMILES	NPC1 prom act	SMN2 splice enh	Rab9 promoter act	FLuc counter	ELG1 genotox	ELG1 DNA repair
Cn1c(SCC(=O)Nc2ccc(Cl)cc2F)nnc1-c1ccco1	-5%	nt	0%	-2%	-1%	6%
COc1ccc(-c2c(C)nn3c(NC4CCCC4)cc(C)nc23)cc1OC	-13%	nt	-3%	-13%	-8%	?
COC(=O)c1[nH]c2cccc(OC)c2c1NC(=O)CCN1CCC(C)CC1	0%	-13%	-1%	0%	0%	-8%
CCc1ccc(S(=O)(=O)c2cn(C)c3cc(F)c(F)cc3c2=O)cc1	nt	-3%	nt	-3%	nt	nt
COc1ccc(-n2ncc3c(NCc4ccco4)ncnc32)cc1	2.2µM*	?	1.4µM*	9.5µM*	?	?
O=C(Nc1ccc(F)cc1)N1CCOCC1	-1%	?	0%	-3%	3%	4%
Cc1c(C(=O)N2CCCC(C(F)(F)F)C2)oc2ccccc12 (centres undefined)	0%	nt	3%	?	2%	?
Cc1nnc(SC(C)C(=O)Nc2ncc(Cl)cc2Cl)n1Cc1ccccc1 (centres undefined)	3%	-6%	0%	-1%	-1%	-3%
O=C(Nc1nccs1)c1ccc(-c2ccc(F)cc2)o1	2.2µM*	11µM*	3.5µM*	2.1µM*	?	?
COc1cc(NC(=O)c2cccnc2)c(Cl)cc1NC(=O)c1ccccc1	3%	nt	3%	3%	-2%	-4%
COc1cc2ccccc2cc1C(=O)NCC(c1cccs1)N(C)C (centres undefined)	2.8µM*	?	?	5.4µM*	16%	?
Cc1c(C(=O)Nc2nc3ccccc3[nH]2)oc2ccc(Br)cc12	28%	nt	?	7.6µM*	?	?
CCCc1cc(NC(=O)COC(=O)c2nccnc2N)n(-c2ccccc2)n1	-5%	nt	-4%	-2%	0%	20%
Cc1ccc(/C=C2/SC(=O)NC2=S)o1	-2%	-4%	-1%	27µM*	0%	0%
COCC(C)n1c(C)cc(C(=O)Cn2nc(C(=O)O)c3ccccc3c2=O)c1C (centres undefined)	0%	2%	23%	7.6µM*	?	?
COc1ccc(NC(=S)Nc2ncccc2C)cc1OC	?	35µM*	?	?	?	?
COc1ccc(Cl)cc1/C=C/c1ccc2cccc(O)c2n1	4µM*	nt	3.5µM*	17µM*	?	?
Cc1ccc(Oc2ccc(Cl)cc2N)cc1	20%	11%	16%	21µM*	14%	?
Cc1nn(C(C)C(=O)NC2CCCCC2)c(=O)c2c1sc1ccccc12 (centres undefined)	nt	nt	nt	9.5µM*	nt	nt
OCC1CCN(Cc2cn(Cc3ccccc3)nc2-c2cc3ccccc3o2)CC1	-2%	nt	1%	1%	0%	-13%
c1ccc(-n2c(-c3cccs3)nc3nc4ccccc4nc32)cc1	-1%	-19%	-2%	1%	-11%	?

High-throughput results from PubChem.
